Source: PubChem BioAssay AID1159580 (chemical genetic matrix, 2015)
Out of some 5,500 compounds screened, about 2,000 (36%) were called active. About 18% were inconclusive and are not listed. Rule as the data show it: active = normalized growth mostly below about 0.91 (no sharp cut-off); inconclusive = no clear call, values can overlap the other calls; inactive = mostly above about 0.92. This is one part of the list.

Assay: chemical genetic growth profiling, strain panel (AID 1159580);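 also: tested at 20 µM; growth read once vehicle control cultures reached saturation at 30 °C; 1 = growth at the plate median or of vehicle wells; lower values mean less growth of the strain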
Details: growth OD

Measured: normalized growth

CNC(C)(C)Cc1ccccc1
inactive: S. cerevisiae deletion strains, locus YJR043C, strain POL32, hits give low values 0.977 | S. cerevisiae deletion strains, locus YJR066W, strain TOR1, hits give low values 1.01 | S. cerevisiae deletion strains, locus YKL009W, strain mrt4, hits give low values 0.988 | S. cerevisiae deletion strains, locus YKL068W, hits give low values 1 | S. cerevisiae deletion strains, locus YKL085W, strain MDH1 (second series), hits give low values 1.01 | S. cerevisiae deletion strains, locus YKL085W, strain MDH1, hits give low values 1.01 | S. cerevisiae deletion strains, locus YKL160W, strain elf1, hits give low values 1.01 | S. cerevisiae deletion strains, locus YKL190W, strain CNB1, hits give low values 1.01 | S. cerevisiae deletion strains, locus YKR001C, strain vps1, hits give low values 0.991 | S. cerevisiae deletion strains, locus YKR026C, strain gcn3, hits give low values 1.02 | S. cerevisiae deletion strains, locus YKR091W, strain srl3, hits give low values 1 | S. cerevisiae deletion strains, locus YLL001W, strain dnm1, hits give low values 1.01 | S. cerevisiae deletion strains, locus YLL026W, hits give low values 1.02 | S. cerevisiae deletion strains, locus YLL041C, strain sdh2, hits give low values 1.02 | S. cerevisiae deletion strains, locus YLR027C, strain aat2, hits give low values 1.02 | S. cerevisiae deletion strains, locus YLR039C, strain RIC1, hits give low values 1.04 | S. cerevisiae deletion strains, locus YLR058C, strain SHM2, hits give low values 1.01 | S. cerevisiae deletion strains, locus YLR102C, strain apc9, hits give low values 1.01 | S. cerevisiae deletion strains, locus YLR113W, strain HOG1, hits give low values 1.06 | S. cerevisiae deletion strains, locus YLR221C, strain rsa3, hits give low values 1.02 | S. cerevisiae deletion strains, locus YLR258W, strain gsy2, hits give low values 1.02 | S. cerevisiae deletion strains, locus YLR262C, strain YPT6 (second series), hits give low values 1 | S. cerevisiae deletion strains, locus YLR262C, strain YPT6, hits give low values 1.02 | S. cerevisiae deletion strains, locus YLR268W, strain sec22, hits give low values 1 | S. cerevisiae deletion strains, locus YLR320W, strain mms22, hits give low values 1.04 | S. cerevisiae deletion strains, locus YLR330W, strain CHS5, hits give low values 1.01 | S. cerevisiae deletion strains, locus YLR342W, strain FKS1 (second series), hits give low values 1.08 | S. cerevisiae deletion strains, locus YLR342W, strain FKS1, hits give low values 1.02 | S. cerevisiae deletion strains, locus YLR357W, strain rsc2, hits give low values 0.988 | S. cerevisiae deletion strains, locus YLR370C, strain arc18, hits give low values 1.01 | S. cerevisiae deletion strains, locus YLR371W, strain rom2, hits give low values 1.01 | S. cerevisiae deletion strains, locus YLR384C, strain iki3, hits give low values 1.01 | S. cerevisiae deletion strains, locus YLR418C, strain cdc73, hits give low values 1.01 | S. cerevisiae deletion strains, locus YML016C, strain PPZ1, hits give low values 1.01 | S. cerevisiae deletion strains, locus YML032C, strain rad52, hits give low values 0.985 | S. cerevisiae deletion strains, locus YML120C, strain ndi1, hits give low values 1.02 | S. cerevisiae deletion strains, locus YML124C, strain tub3, hits give low values 1.01 | S. cerevisiae deletion strains, locus YMR058W, strain fet3, hits give low values 1 | S. cerevisiae deletion strains, locus YMR078C, strain ctf18, hits give low values 0.999 | S. cerevisiae deletion strains, locus YMR125W, strain sto1, hits give low values 1.02 | S. cerevisiae deletion strains, locus YMR129W, hits give low values 1.01 | S. cerevisiae deletion strains, locus YMR205C, strain PFK2, hits give low values 1.03 | S. cerevisiae deletion strains, locus YMR223W, strain ubp8, hits give low values 1.02 | S. cerevisiae deletion strains, locus YMR231W, strain pep5, hits give low values 1.02 | S. cerevisiae deletion strains, locus YMR307W, strain GAS1, hits give low values 1.02 | S. cerevisiae deletion strains, locus YNL067W, strain RPL9B, hits give low values 0.988 | S. cerevisiae deletion strains, locus YNL071W, strain lat1, hits give low values 1.01 | S. cerevisiae deletion strains, locus YNL128W, strain TEP1, hits give low values 1.03 | S. cerevisiae deletion strains, locus YNL183C, strain NPR1, hits give low values 1 | S. cerevisiae deletion strains, locus YNL209W, strain ssb2, hits give low values 1.02 | S. cerevisiae deletion strains, locus YNL233W, strain BNI4, hits give low values 0.995 | S. cerevisiae deletion strains, locus YNL248C, strain rpa49, hits give low values 1.01 | S. cerevisiae deletion strains, locus YNL250W, strain rad50, hits give low values 1.02 | S. cerevisiae deletion strains, locus YNL271C, strain bni1, hits give low values 0.997 | S. cerevisiae deletion strains, locus YNL298W, strain CLA4, hits give low values 1 | S. cerevisiae deletion strains, locus YNL307C, strain MCK1, hits give low values 1.01 | S. cerevisiae deletion strains, locus YNL322C, strain KRE1 (second series), hits give low values 1.02 | S. cerevisiae deletion strains, locus YNL322C, strain KRE1, hits give low values 1 | S. cerevisiae deletion strains, locus YNR049C, strain mso1, hits give low values 1.01 | S. cerevisiae deletion strains, locus YNR052C, strain pop2, hits give low values 1 | S. cerevisiae deletion strains, locus YOL006C, strain TOP1, hits give low values 0.958 | S. cerevisiae deletion strains, locus YOL012C, strain htz1 1.02 | S. cerevisiae deletion strains, locus YOL147C, strain pex11, hits give low values 1.01 | S. cerevisiae deletion strains, locus YOR001W, strain rrp6, hits give low values 1.03 | S. cerevisiae deletion strains, locus YOR061W, strain CKA2, hits give low values 1.01 | S. cerevisiae deletion strains, locus YOR069W, strain VPS5, hits give low values 1.01 | S. cerevisiae deletion strains, locus YOR070C, strain gyp1, hits give low values 1.01 | S. cerevisiae deletion strains, locus YOR080W, strain dia2, hits give low values 1.02 | S. cerevisiae deletion strains, locus YOR083W, strain WHI5, hits give low values 1.02 | S. cerevisiae deletion strains, locus YOR106W, strain vam3, hits give low values 1.03 | S. cerevisiae deletion strains, locus YOR136W, strain idh2, hits give low values 0.994 | S. cerevisiae deletion strains, locus YOR144C, strain elg1, hits give low values 0.995 | S. cerevisiae deletion strains, locus YOR184W, strain ser1, hits give low values 0.998 | S. cerevisiae deletion strains, locus YOR231W, strain MKK1, hits give low values 1.03 | S. cerevisiae deletion strains, locus YOR265W, strain rbl2, hits give low values 1.01 | S. cerevisiae deletion strains, locus YOR270C, strain vph1, hits give low values 1.04 | S. cerevisiae deletion strains, locus YOR290C, strain snf2, hits give low values 1.01 | S. cerevisiae deletion strains, locus YOR316C, strain cot1, hits give low values 1.01 | S. cerevisiae deletion strains, locus YPL051W, strain arl3, hits give low values 1.02 | S. cerevisiae deletion strains, locus YPL078C, strain atp4, hits give low values 1.01 | S. cerevisiae deletion strains, locus YPL106C, strain sse1, hits give low values 1.05 | S. cerevisiae deletion strains, locus YPL240C, strain hsp82, hits give low values 1.01 | S. cerevisiae deletion strains, locus YPL241C, strain CIN2, hits give low values 1.01 | S. cerevisiae deletion strains, locus YPL256C, strain CLN2, hits give low values 1.02 | S. cerevisiae deletion strains, locus YPR119W, strain clb2, hits give low values 1.01 | S. cerevisiae deletion strains, locus YPR141C, strain kar3, hits give low values 0.998 | S. cerevisiae deletion strains, locus YPR163C, strain tif3, hits give low values 0.999 | S. cerevisiae deletion strains, locus YPR167C, strain met16, hits give low values 1 | S. cerevisiae deletion strains, strain wtn01, hits give low values 0.999 | S. cerevisiae strains, strain wild type, hits give low values 1.01
